# The list is not random: actives were taken first. Their share in the collection is about 12%.
# G9a block: inhibitors of human histone lysine methyltransferase G9a; G9a H3K9 monomethylation, AlphaScreen, 2 h; hit rate 8.8% among 350,000; AID 504332; Potency, µM (titrated, usually from 102 µM), for inactives: top-dose activity, negative = inhibition, usual class: inhibitors; Q96KQ7; further: on the % scale 0 is the no-effect control and ±100 the full control effect; nearly all actives have a fitted effect of over 75% in size
# Target sequence (Q96KQ7 913-1193 limits assumed): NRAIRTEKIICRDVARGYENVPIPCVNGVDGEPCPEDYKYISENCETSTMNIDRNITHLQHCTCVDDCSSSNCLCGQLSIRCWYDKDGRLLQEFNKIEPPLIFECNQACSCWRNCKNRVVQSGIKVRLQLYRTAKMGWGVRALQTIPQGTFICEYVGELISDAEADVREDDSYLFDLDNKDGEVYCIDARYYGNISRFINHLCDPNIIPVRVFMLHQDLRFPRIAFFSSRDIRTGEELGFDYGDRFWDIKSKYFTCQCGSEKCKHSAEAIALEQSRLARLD
#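 Readings reflect AlphaScreen signal from monomethyl-H3K9 antibody detection. HMT at 20 nM; substrate b-H3K9 500 nM; cofactor SAM 20 uM; 2 h RT reaction; compounds tested as titrations in qHTS with 15 min preincubation.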
# JMJD2A Tudor: inhibitors of human JMJD2A Tudor domain | Potency, µM (series often up to 114 µM), inactives show at the top dose activity change, negative = inhibition, most hits filed as inhibitors | AID 504339 | hit rate 4.4% among 390,000 | O75164 | AlphaScreen JMJD2A-Tudor / H3K4me3 peptide binding; further: on the % scale 0 is the no-effect control and ±100 the full control effect; nearly all actives have a fitted effect of over 50% in size
# Sfp PPTase inh: blocks B. subtilis Sfp PPTase activity. Q9F4F7. Biochemical Sfp PPTase activity, qHTS. Potency, µM, without a hit: largest response in the series, negative = inhibition, hits mostly inhibitors. hit rate 3.5% among 310,000;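 further: the enzyme is Sfp with the accession as filed and its product quenches rhodamine fluorescence; 0% = enzyme reaction without inhibitor and -100% = no enzyme wells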
#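 Sfp 15 nM + cpd, 15 min RT; start w/ rhodamine-CoA 5 uM, BHQ-2-YbbR 12.5 uM (final); 50 mM Hepes pH 7.6, 10 mM MgCl2, 0.01% NP-40, 0.01% BSA; read 525/598 nm at 0 and 30 min.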
# HP1b chromo inh: inhibitors of HP1-beta chromodomain binding to methylated histone tails. Potency, µM (highest dose often 114 µM), for inactives: at the top dose activity change, negative = inhibition, usual class: inhibitors. AID 540317. hit rate 0.56% among 390,000. P83916. AlphaScreen HP1-beta / biotin-H3K9me3 peptide binding; further: nearly all actives have a fitted effect of over 70% in size
# Target sequence (P83916 whole entry, looked up): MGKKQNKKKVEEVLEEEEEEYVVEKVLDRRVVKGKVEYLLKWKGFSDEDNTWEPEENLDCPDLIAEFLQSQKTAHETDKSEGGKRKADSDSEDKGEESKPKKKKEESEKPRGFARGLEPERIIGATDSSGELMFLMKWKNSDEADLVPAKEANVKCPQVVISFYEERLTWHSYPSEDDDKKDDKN
#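 AlphaScreen: HP1-beta (50 nM) preformed 30 min with biotin-H3(1-18)K9me3 peptide (50 nM) in PBS pH 7.4, 0.01% Tween-20. Compound added for 30 min at RT, then streptavidin donor/nickel chelate acceptor beads (10 ug/mL) for 30 min.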
# PLK1 PBD inh: inhibitors of human PLK1 polo-box domain binding. hit rate 2.8% among 360,000. Potency, µM, for the others: max response, negative = inhibition, actives largely listed as inhibitors. Plk1 PBD binding of FITC phosphopeptide, fluorescence polarization. P53350; further: series mostly up to about 57 µM; on the % scale 0 is the no-effect control and ±100 the full control effect; nearly all actives have a fitted effect of over 65% in size
# BAZ2B inh: BAZ2B (human) inhibition | Q9UIF8 | AlphaScreen BAZ2B-H3K14Ac peptide displacement | Potency, µM (series often up to 114 µM), for inactives: top-dose activity change, negative = inhibition, actives largely listed as inhibitors | hit rate 4.4% among 360,000 | AID 504333; further: on the % scale 0 is the no-effect control and ±100 the full control effect; nearly all actives have a fitted effect of over 60% in size
#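 Multi-concentration screen (max 110 uM) measuring displacement of acetylated histone H3 peptide from BAZ2B by AlphaScreen, using 50 nM protein, 50 nM peptide and 10 ug/mL streptavidin donor plus Ni-chelate acceptor beads.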
# An asterisk follows results filed as active; ? = inconclusive; nt = no result shown; [ ] = another dose, or the depositor's remark. The call rests on the fitted dose curve; in most records, active means well fitted curve in the direction sought with a large enough effect; inconclusive means small, poorly fitted or top-dose-only effect, or another doubt; inactive means no such curve, though single readings can be large; an effect the other way counts as inactive or inconclusive. Potency means the concentration at half of the fitted maximal effect.
SMILES,G9a block,JMJD2A Tudor,Sfp PPTase inh,HP1b chromo inh,PLK1 PBD inh,BAZ2B inh
Cc1cc(C#N)c(C)n1-c1cc(S(=O)(=O)N2CCOCC2)ccc1N1CCCC1,6.3µM*,?,40µM*,-63%,21µM*,-37%
COc1ccccc1NS(=O)(=O)c1cc(NC(=O)C(C)C)ccc1N1CCCCC1,8.9µM*,?,40µM*,?,12µM*,nt
CCN(CC(=O)Nc1ccc2c(c1)OCCO2)Cc1cc(=O)n2ccsc2n1,11%,3%,-16%,23%,-1%,-5%
S=c1[nH]nc(-c2ccccc2)n1Cc1ccccc1,4%[2.33 µM],11µM*,12%,-3%,-9%,-3%
Cc1cc(=O)[nH]c(SCC(=O)NCC2CCCCC2)c1C#N,-11%,-13%,9%,32%,-5%,nt
COc1ccc(OCC(=O)Nc2ccc(Cl)cc2)cc1,nt,-2%,11%,5%,-4%,13%
Cc1cccc(Nc2nc(N)nc(CN3CCN(c4ccccc4F)CC3)n2)c1,nt,45µM*,nt,-17%,-8%,nt
COc1ccc(C(=O)C(C)OC(=O)c2nc3nccc(C)n3n2)cc1 (centres undefined),20%[2.33 µM],-10%,nt,26%,-11%,10%
Nc1ccc(Nc2nc(-c3ccncc3)cs2)cc1,40µM*,56µM*,-4%,-31%,-6%,?
O/N=C1\CCCc2c1nc(-c1ccccc1F)n2O,22µM*,32µM*,?,-2%,3%,50µM*
O=C(/C=C/c1ccco1)NC(=S)Nc1cccc(C(=O)O)c1,8.9µM*,20µM*,79µM*,20µM*,?,32µM*
Cc1nnsc1NC(=O)OCC(C)C,8%,13%,9%,30%,2%,-1%
C=CCNc1oc(-c2cccc(Cl)c2)nc1C#N,nt,-21%,nt,32%,nt,nt
Cc1nc2c(C(=O)NCc3ccccc3Cl)c[nH]n2c(=O)c1Cl,16µM*,-14%,-8%,22%,30µM*,5%
C#CCOCCOCCOCCNc1nc(N2CCN(C(=O)CCCCCCCCCCNC(=O)[C@@H](CCC(=O)O)n3cc(CCCCCN)nn3)CC2)nc(N2CCN(C(=O)CCCCCCCCCCNC(=O)[C@H]([C@@H](C)CC)n3cc(CCCCCN)nn3)CC2)n1,11%[2.33 µM],?,nt,0%,1%,56µM*
O=c1cc(-c2ccccc2)n(S(=O)(=O)c2ccc3ccccc3c2)o1,nt,45µM*,nt,-19%,?,nt
CCOc1ccc(S(=O)(=O)Nc2ccc(O)c(Sc3ncn[nH]3)c2)cc1,22µM*,-2%,-20%,35%,-9%,12%
O=S(=O)(Nc1ccc(N2CCOCC2)cc1)c1c(F)cc(F)cc1Br,40µM*,-25%[57.1 µM],6%,?,?,-30%
COc1ccccc1N1CCN(c2ncnc3c2cnn3-c2cccc(Cl)c2)CC1,9%[59 µM],1%,nt,46%,nt,0%
O=C1c2cccc3c([N+](=O)[O-])ccc(c23)C(=O)N1c1ccc(Cl)cn1,?,?,-13%,?,?,45µM*
CCC(C)[C@H](NC(=O)NCCC1=CCCCC1)C(=O)O (some centres undefined),-10%[12.7 µM],-9%[11.4 µM],17%,20%,24µM*,-1%
CCN(C(=O)CCc1nc(-c2ccc(C)cc2)no1)c1cc(C)ccc1C,21%[59 µM],46%,nt,74%,nt,74%
C=CC(C)n1c(Br)nc2c1c(=O)[nH]c(=O)n2C (centres undefined),?,-2%,7%,30%,-1%,-3%
CCN(C(=O)CN1C(=O)NC2(CCc3ccccc32)C1=O)C1CCCCC1 (centres undefined),45µM*,1%,nt,34%,1%,-1%
COc1ccc(C(c2c(C)[nH]n(C(N)=S)c2=O)C(C#N)C#N)cc1 (centres undefined),?,-7%,?,24%,21µM*,5%
SMILES,G9a block,JMJD2A Tudor,Sfp PPTase inh,HP1b chromo inh,PLK1 PBD inh,BAZ2B inh
O=C(NN=C1CCN(Cc2ccccc2)CC1)c1ccccc1,34%[59 µM],7.9µM*,4%,-17%,-15%,-7%
Cc1ccccc1CC1SC(N)=NC1=O (centres undefined),32µM*,-13%,16%,21%,-18%,-20%
CN(C)Cc1c(O)ccc2c(=O)c(-c3ccc(Cl)cc3)coc12,nt,?,3%,23%,-3%,-3%
Cc1ccc2[nH]c(=O)c(CN(CCO)Cc3nnnn3Cc3ccccc3)cc2c1,nt,?,nt,5%[57 µM],nt,nt
CC(C)(C)c1ccc(N/N=C(\C#N)S(=O)(=O)C(C)(C)C)cc1,-22%,-20%,-6%,24%,0%,?
Cc1cccc(C)c1NC(=O)C(c1ccccc1)N(C)CCc1ccccc1 (centres undefined),nt,nt,nt,nt,0%,nt
Cc1ccc(-c2cc(C(=O)N(Cc3ccccc3)Cc3ccco3)no2)cc1F,?,-3%,nt,32%,nt,50µM*
CC(C)c1nc(N2CCN(C(=O)c3ccco3)CC2)c(C#N)c2c1COC(C)(C)C2,?,-21%,-4%,?,-12%,?
O=C(NNc1c2ccccc2nc2ccccc12)c1cccc(O)c1,?,45µM*,-2%,?,-2%,35µM*
CC(C)(C)OC(=O)N1CCN(C(=O)c2[nH]cnc2C(=O)NCc2ccccc2)CC1,12%[0.501 µM],-11%,nt,23%,-2%,4%
CC(C)(C)C(=O)NC(=S)Nc1ccc(Cc2ccncc2)cc1,35µM*,?,-2%,-15%,-21%,-35%
CC(=O)Nc1cc(C(=O)NCc2ccc(C)cc2)ccc1S(=O)(=O)c1ccc(Cl)cc1,-24%[59 µM],-18%,nt,-11%,nt,0%
Nc1c(C(=O)NCc2ccco2)c2nc3ccccc3nc2n1CCc1ccccc1,?,28%,50µM*,67%,-8%,0%
CN1C(=S)SC(/[N+]([O-])=C/c2ccc(Cl)cc2)C1(C)C (centres undefined),40%,-7%,4%,-1%,-3%,-2%
COc1cc(-c2n[nH]c(=S)n2-c2ccc(C)cc2)cc(OC)c1OC,nt,5µM*,-6%,-7%,-27%,50µM*
Cc1ccc(S(=O)(=O)N2CCCN(c3nc(-c4cccs4)nc4ccccc34)CC2)cc1,nt,-13%,nt,39%,nt,nt
N#Cc1c(F)cccc1N1CCN(Cc2ccc3c(c2)OCO3)CC1,16%,-34%,0%,1%,-17%,-12%
